Source: PubChem BioAssay (National Center for Advancing Translational Sciences (NCATS))
Only some compounds are listed: those with a hit (about 21% of all), similar ones and a draw of the others.
NS1 function inh – influenza NS1 inhibition | 270,000 compounds, 0.4% hits | Potency, µM (doses to about 46.1 µM), without a hit: top-dose activity, positive = more growth | AID 2326; calls by dose curve; note: potency is the fitted concentration of half-maximal effect; actives are rising curves; nearly all actives have a fitted effect of over 50% in size
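S. cerevisiae expressing influenza A NS1, grown in glucose, washed, then diluted 1:100 into pH 6.0 -URA galactose medium with 23 nl compound. Growth recovery read as OD600; NS1-free strain serves as control.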
Shiga inhibitor – blocks Shiga toxin action in Vero cells. 290,000 compounds, 9.2% hits. Vero cells, Shiga toxin protein synthesis inhibition reporter. inhibition, % at 38.7 µM; in the data active = inhibition mostly above about 28%, no sharp cut-off; inactive = mostly below about 43%; note: 0% is about no effect
CHX counter – counter-screen hit for Shiga toxin inhibitors, cycloheximide. 300,000 compounds, 12% hits. cell reporter, cycloheximide protein synthesis inhibition counterscreen. max response, %; in the data active = max response mostly above about 13%, no sharp cut-off; inactive = mostly below about 14%; note: read at 38.3 µM for the half of the compounds with a filed dose; 0% is about no effect
Pf growth 96h – inhibits malaria parasite growth, 96 h. P. falciparum luciferase reporter growth, 96 h. Potency, µM (titrated, usually from 28.7 µM), for the others: top-dose activity change, negative = inhibition, most hits filed as inhibitors. 320,000 compounds, 6.9% hits. AID 504834; note: potency is the fitted concentration of half-maximal effect; % is set by controls: 0 for no effect and ±100 for the full control effect
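Plates of compound plus infected erythrocytes (2% hematocrit, 0.05% parasitemia final) incubate 96 hours, 37 C, 5% CO2. Detection reagent added; reduced luminescence from the parasites' luciferase reporter flags inhibition.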
SARS PLpro yeast – blocks SARS-CoV papain-like protease in a yeast assay; 330,000 compounds, 0.19% hits; S. cerevisiae expressing SARS-CoV PLpro, growth rescue; AID 485353; Potency, µM (doses to about 32.9 µM), without a hit: at the highest dose activity, positive = growth rescue, actives largely listed as activators; calls by dose curve; note: potency is the fitted concentration of half-maximal effect; 0% is about no effect; nearly all actives have a fitted effect of over 55% in size
Pf growth 48h – P. falciparum growth inhibition at 48 hours (one generation); P. falciparum luciferase growth in erythrocytes, 48 h; Potency, µM (top dose mostly 28.7 µM), for the others: at the highest dose activity change, negative = inhibition, usual class: inhibitors; 310,000 compounds, 5.9% hits; AID 504832; note: potency is the fitted concentration of half-maximal effect; % is set by controls: 0 for no effect and ±100 for the full control effect
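Parasite viability was followed by luminescence of a genomically integrated firefly luciferase. Cultures held 0.1% parasitemia at 2% hematocrit (final), incubated under 5% CO2 at 37 C.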
* = called active by the depositor; ? = inconclusive; nt = no result given; [ ] = dose if it differs, or a comment. Unless noted, calls come from the whole dose curve; as a rule, active = well fitted inhibition curve with a large enough effect; inconclusive = small, poorly fitted or top-dose-only effect, or another doubt; inactive = no such curve, though single readings can be large or run the other way.

SMILES	NS1 function inh	Shiga inhibitor	CHX counter	Pf growth 96h	SARS PLpro yeast	Pf growth 48h
CCN1CCN(c2ccc(S(=O)(=O)N3CCCCC3)cc2NC(=O)C(C)Oc2ccc(F)cc2)CC1 (stereo not drawn)	nt	nt	nt	-24%	-3%	8.3µM*
O=C(c1cccc(Cl)c1)N1CCC(=O)N(C(COCc2ccccc2)Cc2ccccc2)CC1 (stereo not drawn)	-29%	-16	-6	10µM*	10%	?
Cc1ccccc1NC(=O)Cn1nnc2ccccc21	nt	4	13	?	-1%	23%
COc1ccc(N2CCN(c3cnc4ccccc4n3)CC2)cc1	-8%	70*	37*	84%	0%	46%
O=C(NC1CCCCC1)N1CCN(c2ccc(Cl)cc2)CC1	-36%	-9	6	1.9µM*	-10%	?
O=C(N/N=C\c1ccccn1)c1ccccc1O	nt	120*	33*	52%	-6%	?
O=c1c2ccccc2ncn1Cc1cccc2ccccc12	0%	42	-3	-1%	1%	?
CCOC(=O)N1CCC(N(CCN(C)C)C(=S)Nc2cc(Cl)ccc2C)CC1	nt	-8	5	92%	0%	28%
COc1ccc(-n2nc3cc(C)c(N)cc3n2)cc1Cl	29%	39*	40*	5%	10%	121%
COc1ccc(CNC(=O)C2CC(c3cc(C(F)(F)F)cc(C(F)(F)F)c3)=NO2)cc1 (stereo not drawn)	3%	-5	-3	36%	-3%	38%
CCOC(=O)N1C=CC=C[C@@H]2[C@@H](N3C(=O)c4ccccc4C3=O)C(=O)N21	0%	-3	-1	17%	-5%	-9%
O=S(=O)(Cc1cc(-c2ccccc2Cl)no1)c1ccccc1	2%	121*	38*	6%	-1%	69%
Cc1ccc(CNC(=O)C2CCCN(S(=O)(=O)c3c(C)[nH]c(=O)[nH]c3=O)C2)cc1 (stereo not drawn)	4%	0	-1	-4%	-7%	-3%
Cc1ccc2nc(NC(=O)CSc3nncc(=O)n3N)sc2c1	18%	18	34*	38%	5%	79%
Cc1ccc(-c2nnn(CC(=O)N(CC(=O)NC3CCCC3)c3ccc(F)c(Cl)c3)n2)o1	0%	-9	-1	13µM*	-3%	9.3µM*
CC(=O)Nc1ccc(NC(=O)CSC2=NCCS2)cc1	-3%	3	-3	-26%	-1%	80%
CN(C)c1ccc(-c2noc(-c3ccccc3O)n2)cc1	3%	126*	47*	-24%	1%	103%
CCOC(=O)c1ccc(NC(=O)c2cccc(S(=O)(=O)N3CCOCC3)c2)cc1	-9%	-1	-8	4%	-2%	6.6µM*
CCOC(=O)c1cc2c(=O)n3ccccc3nc2n(Cc2ccco2)c1=NC(=O)c1ccc(OC)cc1	nt	27	3	31%	0%	9.3µM*
O=C(NCCN1CCN(c2cccc(Cl)c2)CC1)c1ccc(CSc2nc3ccncc3[nH]2)cc1	nt	19	-3	?	1%	1.7µM*
COc1cccc(/C=N/NC(=O)CNC(=O)c2cccs2)c1O	-11%	46*	31*	35%	1%	-10%
O=C(NC(=S)Nc1ccccc1Cl)c1ccco1	-11%	90*	44*	-6%	-6%	2%
O=C(COC(=O)C1CC2C=CC1C2)Nc1ccccc1[N+](=O)[O-] (stereo not drawn)	nt	nt	nt	nt	-16%	nt
O=C(O)/C=C\C(=O)N1Cc2cc3ccccc3nc2C1	1%	nt	nt	nt	nt	nt
CC(=O)c1ccc(NC(=S)N2CCCCCC2)cc1	-2%	67*	21*	3%	-1%	95%
SMILES	NS1 function inh	Shiga inhibitor	CHX counter	Pf growth 96h	SARS PLpro yeast	Pf growth 48h
O=C(Nc1ccccc1C(=O)OCC(=O)c1c[nH]c2ccccc12)c1ccco1	28%	82*	57*	?	3%	18%
CSc1nc(N)nc2c1ncn2CC(=O)NCCCN1CCCC1=O	nt	nt	nt	nt	17%	nt
COC(=O)c1sccc1NC(=O)Nc1cccc(C)c1C	-9%	11	10	4.1µM*	1%	23%
CCOc1ccc(NC(=O)CN(C)C(=O)c2ccccc2OCc2c(C)noc2C)cc1OCC	nt	nt	nt	-1%	0%	-18%
COc1ccc(S(=O)(=O)N(C)C[C@H]2Oc3c(NC(=O)Nc4c(C)noc4C)cccc3C(=O)N([C@H](C)CO)C[C@@H]2C)cc1	nt	nt	nt	nt	-3%	nt
COc1ccc(OC)c(NC(=O)N2CCc3ccccc3C2)c1	-16%	10	16	-28%	5%	3%
Cc1ccc(N2CC(C)Cn3c2nc2c3c(=O)n(CC(=O)OCc3ccccc3)c(=O)n2C)cc1C (stereo not drawn)	-39%	-4	-2	10µM*	2%	?
Cc1cc(NC(=O)C2C3C(=O)N(c4cccnc4)C(C(=O)NC(C)(C)C)C34C=CC2(C)O4)no1 (stereo not drawn)	4%	-5	-3	13µM*	0%	-11%
O=C(NCc1ccncc1)Nc1cccc(Cl)c1	-4%	13	16*	nt	-5%	16%
COc1ccc(CCC(=O)Nc2nc3ccccc3[nH]2)cc1OC	7%	-3	-4	-9%	-5%	nt
CCN(CC(=O)Nc1c(F)cccc1F)C(=O)c1ccc(NC(=O)CC2SC(N3CCCC3)=NC2=O)cc1 (stereo not drawn)	nt	nt	nt	13µM*	4%	0%
CC1CCN(C(=O)COC(=O)c2ccccc2C(=O)c2ccccc2)CC1	nt	nt	nt	nt	-2%	nt
C=CCSc1nnc(NC(=O)CSc2nc3ccccc3o2)s1	9%	10	-3	-6%	-2%	21%
Cc1ccc(NC(=O)C(C)N2CCN(C)CC2)cc1S(=O)(=O)N1CCOCC1 (stereo not drawn)	nt	nt	nt	-3%	1%	1%
COC(=O)c1ccc(C)c(NC(=O)CCSc2ccccc2)c1	7%	-3	9	1%	6%	3%
COc1ccc(-c2nn(-c3ccccc3C)cc2CNC(C)Cn2cncn2)cc1F (stereo not drawn)	-2%	-7	-1	?	0%	?
Cc1cc(=O)oc2c(C)c(OC(C)C(=O)Nc3ccc(N4CCC(C)CC4)cc3)ccc12 (stereo not drawn)	4%	-12	-2	3.3µM*	4%	7.4µM*
Cc1ccc2nc(NC(=O)c3cccs3)sc2c1	-62%	80	25	?	-1%	75%
